# From the supplement of paper PMC9948646
# Test system: gramicidin D channels in DC22:1PC lipid vesicles (bilayer-modifying potency)
# Assay: initial Tl+ fluorescence quench rate relative to no-drug control (NormRate, gramicidin monomer-dimer shift) (ratio (fold of control)); higher = stronger bilayer-modifying effect (equilibrium shifted toward conducting dimers), active = 1.5 or more
# Conditions: 10 µM; lipid concentration 50 µM; temperature: 25 °C
# Experimental: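 Stopped-flow fluorescence quench assay: ANTS-loaded DC22:1PC large unilamellar vesicles doped with gramicidin D (1:2000), 50 µM lipid, equilibrated 10 min with 10 µM drug (0.1% DMSO), mixed with Tl+ quench buffer at 25°C. Initial quench rate (Tl+ influx) was fitted with a modified stretched exponential and normalised to the no-drug control rate (NormRate); duplicates from two independent LUV preparations (triplicates for 7 drugs).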
row,SMILES,initial Tl+ fluorescence quench rate
1,C[C@]1(O)C[C@@H](c2nc(-c3ccc4ccc(-c5ccccc5)nc4c3)c3c(N)nccn32)C1,1.59 (active)
2,Cc1ccc2oc(-c3cc(NC(=O)Cc4ccccc4)ccc3Cl)nc2c1,1.18 (inactive)
3,O=C([C@@H](Cc1c[nH]c2ccccc12)NS(=O)(=O)c1ccc(Cl)cc1)N1CCCCC1,4.26 (active)
4,CC(C)/N=c1\cc2n(-c3ccc(Cl)cc3)c3ccccc3nc-2cc1Nc1ccc(Cl)cc1,5.63 (active)
5,N#Cc1ccc(-c2ccc(OCC(N)=O)cc2)cc1,1.06 (inactive)
6,CC(=O)Nc1ccc(-c2noc(C[C@@H]3CCCN(Cc4cccc(F)c4C)C3)n2)cc1,1.29 (inactive)
7,Cc1cc(O)nc(-n2nc(C)cc2C)n1,1.04 (inactive)
8,Cc1ccc(NC(=O)c2cc(S(=O)(=O)NC(C)(C)C)ccc2C)nc1,1.21 (inactive)
9,O=C(Nc1nnc(-c2ccc(Cl)cc2)o1)c1cccc(C(F)(F)F)c1,1.07 (inactive)
10,C[C@@H](C(=O)N1CCCC1)N1CCN(S(=O)(=O)c2ccc(C(C)(C)C)cc2)CC1,1.15 (inactive)
11,NCCC[C@](N)(C(=O)O)C(F)F,1.07 (inactive)
12,Nc1ccc2ncnc(Nc3ccc(OCc4cccc(F)c4)c(Cl)c3)c2c1,2.58 (active)
13,O=C(c1cc2ccccc2o1)N1CCN(Cc2ccc3c(c2)OCO3)CC1,1.08 (inactive)
14,CC(C)n1nc(-c2cc3c(Cl)cccc3[nH]2)c2c(N)ncnc21,3.74 (active)
15,N#Cc1ccc(-c2cnc(N)c(-c3ccc(C(N)=O)cc3)n2)cc1,1.28 (inactive)
16,OCc1ccc(-c2cncc(Nc3cccc(Cl)c3)c2)cc1,2.64 (active)
17,CC(=O)N1CCN(c2ccc(Oc3ccc(Cl)cc3O)cc2)CC1,1.51 (active)
18,COc1cccc(CC(=O)N2CCC(n3c(C)nc4ccc(F)cc43)CC2)c1,1.15 (inactive)
19,CC[C@@H]([C@H](C)O)n1ncn(-c2ccc(N3CCN(c4ccc(OC[C@@H]5CO[C@@](Cn6cncn6)(c6ccc(F)cc6F)C5)cc4)CC3)cc2)c1=O,7.69 (active)
20,Cc1cc(Cl)c(S(=O)(=O)N2CCCC2)cc1OCC(=O)NC1CCCCC1,1.19 (inactive)

row,SMILES,initial Tl+ fluorescence quench rate
1,CS(=O)(=O)c1cccc(-c2cnc3[nH]cc(-c4ccc(CCC(=O)O)cc4)c3c2)c1,1.09 (inactive)
2,C[C@H](C(=O)Nc1ccc2oc(-c3ccncc3)nc2c1)c1ccccc1,1.09 (inactive)
3,O=C(NCCc1ccn(-c2ccccc2)n1)C1CCCCC1,1.05 (inactive)
4,Clc1cccc([C@@H](c2ccc(CN3CCNCC3)cc2)n2ccnc2)c1,1.17 (inactive)
5,CC(C)(C)c1ccc(N[C@@H]2CCCC[C@H]2NC(=O)c2ccco2)cc1,1.36 (inactive)
6,CNc1cc(C)nc([C@@H]2CN(C(=O)c3n[nH]c4ccccc34)CCO2)c1,1.11 (inactive)
7,c1csc(-c2cnc3sc(NCC4CCOCC4)nn23)c1,1.71 (active)
8,c1cncc(NCc2ccc(-c3cc4ccncc4cc3OC3CCNCC3)s2)c1,1.32 (inactive)
9,Cc1cc(OCC(=O)Nc2ccc(C(C)C)cc2)n(C)c(=O)c1C#N,1.25 (inactive)
10,Cc1nn(C)cc1[C@H](C)Nc1nncc(-c2ccc(C(F)(F)F)cc2)n1,1.93 (active)
11,COc1ccc(C2(C(=O)Nc3ccc(Br)cc3)CCCC2)cc1,1.14 (inactive)
12,c1ccc(-c2nc(NC3CCCCC3)cc(C3CC3)n2)nc1,1.76 (active)
13,C[C@@H](Oc1cccc(Cl)c1)C(=O)Nc1ccc2oc(-c3ccncc3)nc2c1,1.72 (active)
14,COc1ccc(-c2cnc3cnc(-c4cccc(OC(C)C)c4)cn23)cc1,2.01 (active)
15,CN(C)c1cc(NC(=O)Nc2ccccc2)c2ccccc2n1,1.74 (active)
16,CCn1cnc2c(Nc3cc(F)cc(F)c3)nc(C#N)nc21,1.21 (inactive)
17,[H]/N=C(/N)Nc1ccc(-c2ccc(-c3ccc(N/C(N)=N/[H])cc3Cl)o2)c(Cl)c1,1.53 (active)
18,COc1cncc(-c2cncc(N3CCN(c4ccncc4)CC3)n2)c1,1.11 (inactive)
19,COc1ccc2nc(C)cc(OCC(=O)Nc3ccccc3OC)c2c1,1.11 (inactive)
20,COc1cc(NC(=O)Cc2nn(C)c(=O)c3ccccc23)ccc1Cl,1.11 (inactive)
